VLA-4 antagonist: inhibition of LDV-FITC ligand binding to human VLA-4 integrin; Jurkat cells, LDV-FITC binding with Mn2+, flow cytometry; 100% = Mn2+-driven binding gain fully reversed; inhibition, % at 10 µM (by protocol); hit rate 0.2% among 24,000;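 active = inhibition above 50%; inconclusive = compound itself fluorescent, judged against control cell fluorescence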;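 also: 0% = Mn2+ stimulated cells lacking compound and 100% = ligand binding without Mn2+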
VLA-4 agonist: allosterically activates the human VLA-4 integrin; P13612; Jurkat cells, LDV-FITC binding, flow cytometry; activation, % at 10 µM (by protocol); 24,000 tested, under 10 active; AID 528;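 active = fluorescent ligand binding to cells raised by more than 40% of the manganese-induced maximum; inconclusive = compound's own fluorescence above 85% of the ligand control signal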;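 also: 0% = ligand binding without compound and 100% = manganese-stimulated maximal binding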
Jurkat autofluor: compound fluoresces in Jurkat cells, VLA-4 screen interference; compound autofluorescence, flow cytometry; hits give high values; 1 = vehicle-only cell background; fluorescence ratio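 (tested at 10 µM compound in the well)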; hit rate 0.61% among 24,000; AID 576;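 active = fluorescence ratio above 2.44, which is 1 plus 3 SD of all ratios; inconclusive = signal too bright to measure linearly, ratio around 10 or more; inactive = fluorescence ratio below 2.44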;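 also: green fluorescence of cells measured with 488 nm excitation and 530 nm emission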
S aureus QS inh: inhibitors of bacterial quorum sensing in S. aureus | S. aureus RN6390 RNAIII-GFP reporter, AIP-induced, flow cytometry 3 h | inhibition, % at 2 µM | hit rate 0.3% among 24,000 | AID 527;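 active = share of bacteria positive for the green fluorescent reporter and its mean brightness both inhibited by 50% or more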;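 also: 0% = AIP-stimulated control and 100% = unstimulated bacteria without AIP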
26S disassembly: blocks ATP-dependent breakdown of the yeast 26S proteasome; hit rate 0.2% among 24,000; anti-FLAG beads, GFP-proteasome disassembly, flow cytometry; inhibition of disassembly, % (concentration not given with the values);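 active = inhibition of disassembly above about 33%, limit read from the data; inconclusive = likely self-fluorescent, control bead median signal at least 40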;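 also: plate controls were ATP control with full disassembly for no effect and ATP-gamma-S intact proteasomes for full effect; higher percent means more bead fluorescence retained so stronger block of disassembly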
Prostate diff: activators of LNCaP prostate cell differentiation; flow cytometry side scatter, 4 d; side scatter shift, % at 10 µM; hit rate 0.56% among 24,000; AID 795;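 active = side scatter shift above 30%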;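 also: androgen-responsive LNCaP prostate cancer cells in charcoal-stripped serum medium; percent of cells past a gate set so DMSO wells show 10% shift; higher shift means more granular cells and more differentiation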
Numbers without * were called inactive; ? = inconclusive; / = no result shown. Sampled rows, rich in hits. Any-hit rate of the full collection: about 1.8%.

SMILES	VLA-4 antagonist	VLA-4 agonist	Jurkat autofluor	S aureus QS inh	26S disassembly	Prostate diff
CCOc1cccc2cc(-c3cn4cc(C)ccc4n3)c(=O)oc12	-19	6	1	0	-2	57*
CCOc1ccccc1NC(=O)CSc1nnc(Cn2c(=O)sc3ccccc32)n1C	?	?	1.1	0	8	5
COC(=O)C1=C(CSCc2ccco2)NC(=O)NC1c1cc(C)ccc1C (stereo not given)	-12	-2	1	-1	3	6
Cn1nc(-c2ccc(Cl)cc2)c2cc(C(=O)NCCCN3CCCC3)sc21	5	-3	1	-1	2	62*
CCN1CCN(c2cc(C)c3cc(NC(=O)c4ccncc4)ccc3n2)CC1	3	0	1.1	-5	1	11
Cn1cc(C2NC(=O)c3c(sc4c3CCCC4)N2)c2ccccc21 (stereo not given)	-22	4	1.3	0	?	7
COC(=O)C1C(=O)C2=C(CC1C)NC(C)=C(C(=O)OC1CCCCC1)C2c1ccc(N(C)C)cc1 (stereo not given)	-26	2	0.97	54*	6	0
Cc1nn(-c2ccccc2)c2sc(-c3n[nH]c(=S)o3)cc12	-5	0	1	60*	8	4
CCCCC1C(=O)N(c2ccccc2)N(c2ccccc2)C1=O	80*	-43	0.97	-1	1	4
CCC(=O)Nc1cccc(-c2nc3ccccc3c(=O)o2)c1	-30	15	1.2	-1	-2	7
Cc1noc(/C=C/N(C)C)c1S(=O)(=O)N1CCCC(C(=O)NCc2ccccc2Cl)C1 (stereo not given)	34	-3	1.1	-1	1	16
COC(=O)c1ccc(-c2ccc(CNCC(O)c3ccccc3)o2)cc1 (stereo not given)	0	0	1	-1	-3	5
Cc1ccc(NC(=O)c2ccc(NS(=O)(=O)c3c(C)noc3C)cc2)cc1C	23	-15	1.1	7	0	12
O=c1oc(-c2ccco2)nc2ccccc12	-2	-8	1.1	-1	-1	30*
Cc1noc(/C=C/c2ccco2)c1S(=O)(=O)N1CCC(C(=O)N(C)Cc2ccccc2)CC1	24	-2	1.1	4	46*	19
CCc1ccc(Nc2oc(C)cc(=O)c2C(C)=O)cc1	-13	4	1	-1	0	14
CCCCn1c(NC(=O)CC)c(C#N)c2nc3ccccc3nc21	?	?	3.1*	0	7	8
CN1CCCN(C(=O)c2cc(=O)[nH]c3ccccc23)c2nc3ccccc3nc21	-12	2	1.1	0	-1	4
O=C(Cn1cccc1C(=O)c1ccccc1)NCc1cccs1	13	0	1.1	0	-1	9
COc1ccc(CCn2c(-c3ccco3)nc3nc4ccccc4nc32)cc1	?	?	1.7	1	9	10
COC(=O)c1ccc2c(c1)NC(=O)C(N1CCCCC1)S2 (stereo not given)	?	?	1.1	0	4	7
C=CCN(c1ccccc1)S(=O)(=O)c1ccc2c(c1)oc(=O)n2C	?	?	2.5*	21	0	10
CCCNC(=O)c1c(N)n(-c2cc(OC)cc(OC)c2)c2nc3ccccc3nc12	5	-20	1.2	1	2	1
Cc1nn(-c2ccccc2)c(OC(=O)c2cccs2)c1S(=O)(=O)c1ccccc1	-8	3	0.88	53*	0	6
COc1cc(-n2nc(C)c3c2OC(N)=C(C#N)C3c2ccccc2)c(Cl)c(Br)c1O (stereo not given)	?	?	3*	0	5	6
SMILES	VLA-4 antagonist	VLA-4 agonist	Jurkat autofluor	S aureus QS inh	26S disassembly	Prostate diff
Cc1nc(NCc2ccccn2)c2ccccc2n1	?	?	2.8*	-1	28	11
CCc1ccc(N/C(SCc2cccc(F)c2)=C(/C#N)C(=O)NCc2ccco2)cc1	5	-12	1.1	65*	2	6
O=C(O)Cn1c(SC2CCCCC2)nc2ccccc21	-8	7	0.95	0	-3	1
CCCCCNC(CC(=O)Nc1ccc(OC)cc1)C(=O)O (stereo not given)	5	5	1	-7	0	16
N#C[C@@H]1[C@@H]2C(=O)N(c3ccc4c(c3)OCCO4)C(=O)[C@@H]2C2c3ccccc3C=CN21 (stereo not given in full)	?	?	5.2*	2	6	6
COc1ccc2c(c1)CCc1c(C(=O)Nc3cc(C)n(Cc4ccc(Cl)cc4)n3)noc1-2	-5	2	0.94	3	1	62*
CCn1c2ccccc2c2cc(N)ccc21	?	?	3.4*	-1	?	4
Cc1ccccc1-c1nc(CN2CCC(C(=O)O)CC2)c(C)o1	-18	-2	1	-7	-2	4
N#CC1=C(N)Oc2n[nH]c(-c3ccc(F)cc3)c2C1c1ccncc1 (stereo not given)	17	-2	1.1	1	-1	4
CC(C)Cn1c(=O)c(C2=NS(=O)(=O)c3ccccc3N2)c(O)c2ccccc21	59*	-53	0.98	7	-2	3
CCOc1ccccc1C1C(C#N)=C(N)Nc2onc(-c3ccccc3)c21 (stereo not given)	51*	-8	1.1	2	-1	3
N#Cc1c(NC(NC(=O)c2ccco2)C(=O)c2ccccc2)sc2c1CCCC2 (stereo not given)	-12	-6	1.1	84*	0	2
COc1ccc(C2C(C(=O)NCc3cccnc3)c3ccccc3C(=O)N2C)cc1OC (stereo not given)	4	2	1	1	1	6
CCn1c(C)cc(=S)c2ccccc21	5	-1	1.5	-1	2	4
COc1cccc2c1C(=O)c1c(O)c3c(c(O)c1C2=O)C[C@@](O)(C(=O)CO)C[C@@H]3O[C@H]1C[C@H](N)[C@H](O)[C@H](C)O1	?	?	6.3*	8	?	5
CCOc1ccccc1NC(=O)CCN1CCN(S(=O)(=O)c2ccc(Br)cc2)CC1	-9	-1	1.1	-1	2	6
CCN1CCCC1CNC(=O)c1cc2c(-c3ccc(Cl)cc3)nn(C)c2s1 (stereo not given)	?	?	1.1	3	3	64*
Cc1oc(-c2ccc(Cl)cc2)cc1-c1nn2c(-c3ccoc3C)nnc2s1	0	-9	0.98	-1	0	7
CCOC(=O)N1CCC(NC(=O)c2ccc(CS(=O)(=O)c3ccccc3C)o2)CC1	-10	2	1	1	-1	2
Cc1ccccc1-c1nc(CN2CCC(C(=O)NC3CCN(Cc4ccccc4)CC3)CC2)c(C)o1	4	0	1	-1	8	48*

High-throughput results (PubChem)
